# Screening results: PubChem BioAssay, National Center for Advancing Translational Sciences (NCATS)
# Sampled rows, rich in hits. Any-hit rate of the full collection: about 18%.
# TDP1 cell CPT: DT40-hTDP1 cell growth loss with CPT; chicken DT40 Tdp1-/-;hTDP1 cells + 20 nM CPT, ATP luminescence, 48 h; Potency, µM (titrated, usually from 46.2 µM), hits mostly inhibitors; 420,000 compounds, 12% hits; also: nearly all actives have a fitted effect of over 55% in size
#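 Chicken DT40 Tdp1-/- cells stably complemented with human TDP1 were seeded at 400 cells/well in medium containing 20 nM camptothecin, exposed to pin-transferred compounds, and grown at 37 °C for at least 48 hr. Viability was read as ATP luminescence.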
# TDP1 block: inhibitors of human tyrosyl-DNA phosphodiesterase TDP1; recombinant TDP1, AlphaScreen DNA substrate cleavage; Potency, µM (doses to about 130 µM), most hits filed as inhibitors; 350,000 compounds, 0.28% hits; AID 485290; also: nearly all actives have a fitted effect of over 40% in size
# Target sequence (Q9NUW8 whole entry, looked up): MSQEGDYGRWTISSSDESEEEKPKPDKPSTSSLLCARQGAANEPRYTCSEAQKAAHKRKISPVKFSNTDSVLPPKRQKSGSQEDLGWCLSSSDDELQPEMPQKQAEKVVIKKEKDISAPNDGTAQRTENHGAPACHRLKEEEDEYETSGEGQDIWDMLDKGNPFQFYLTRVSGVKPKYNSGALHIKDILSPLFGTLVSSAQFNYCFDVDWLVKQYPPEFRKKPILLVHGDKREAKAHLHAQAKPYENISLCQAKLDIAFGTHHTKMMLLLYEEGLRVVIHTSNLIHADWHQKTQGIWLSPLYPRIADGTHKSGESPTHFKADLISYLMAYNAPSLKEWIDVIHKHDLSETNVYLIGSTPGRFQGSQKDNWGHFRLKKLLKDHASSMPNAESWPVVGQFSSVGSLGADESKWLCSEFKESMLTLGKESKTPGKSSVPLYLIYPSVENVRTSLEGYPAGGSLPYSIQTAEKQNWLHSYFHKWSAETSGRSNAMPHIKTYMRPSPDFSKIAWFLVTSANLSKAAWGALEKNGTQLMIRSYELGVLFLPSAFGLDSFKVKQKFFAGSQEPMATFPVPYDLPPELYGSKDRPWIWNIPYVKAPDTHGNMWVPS
#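 Compounds were preincubated with Tdp1 (1 nM final) for 15 min at room temperature before substrate (15 nM final) started a 5 min reaction; beads (10 ug/ml final) were then added for 10 min before AlphaScreen detection.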
# DT40 TDP1 no CPT: qHTS for Inhibitors of human tyrosyl-DNA phosphodiesterase 1 (TDP1): qHTS in cells in absence of CPT; DT40 Tdp1-/- hTDP1 cells, no CPT, ATP luminescence, 48 h; Potency, µM (highest dose often 46.2 µM), actives largely listed as inhibitors; 420,000 compounds, 15% hits; AID 686978, 2013; also: nearly all actives have a fitted effect of over 55% in size
#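 DT40 Tdp1-/-;hTDP1 cells, no CPT (DMSO vehicle only), 400 cells/well; compounds pin-transferred; ≥48 hr, 37 °C; CellTiter-Glo 30 min RT dark, luminescence read.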
# IL-1B inflam inh: inflammasome signaling inhibition, IL-1 beta readout | activity change, % at 57.5 µM | AID 743279 | THP-1 LPS/ATP IL-1B secretion, AlphaLISA, 16 h; hits give low values | 360,000 compounds, 4.7% hits; in the data active = activity change below about -50%; inconclusive = mostly about -30% to -49%
#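 Secreted IL-1B measured by AlphaLISA bead assay after 16 h compound exposure of THP-1 cells; compounds (final up to 57.5 uM) added 1 h before LPS (250 ng/mL) and ATP (1.25 mM) stimulation; lower signal means less secretion.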
# HepG2 viability: HepG2 cytotoxicity, counter-screen for TGF-b inhibitors; HepG2 CAGA-GFP viability, ATP luminescence, 18 h; 410,000 compounds, 0.76% hits; Potency, µM (doses to about 46.1 µM), hits mostly cytotoxic
#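 HepG2 CAGA-GFP cells (1000/well, DMEM with 1% FBS) received compound, then TGF-beta at 500 pg/mL final, and were incubated 18 hours at 37 degrees C. Viability was read by CellTiter-Glo luminescence. Media-only wells were set as complete cell-killing and DMSO as no toxicity.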
# TGFb inhibitor: blocks TGF-b signaling | 410,000 compounds, 1.2% hits | Potency, µM (series often up to 46.1 µM), hits mostly inhibitors | HepG2 CAGA-GFP TGF-b/SMAD3 reporter, GFP fluorescence, 18 h; TGF-beta stimulated, 500 pg/mL final; also: nearly all actives have a fitted effect of over 65% in size
#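 HEPG2 CAGA-GFP, 1000 cells/well; 2 h settle, 37 C; cpd via pin tool; TGF-b 500 pg/mL final; 18 h, 37 C; GFP imaging ex488/em500-530; %Activity normalised to -TGF-b and +DMSO controls; CRC fit, curve class.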
# Numbers stand for hits; i = inactive; ? = inconclusive; nt = no result given; [ ] = dose if it differs, or a comment. Unless noted, calls follow the shape of the dose curve; as a rule, active = well fitted curve in the direction sought with a large enough effect; inconclusive = small, poorly fitted or top-dose-only effect, or another doubt; inactive = no such curve, though single readings can be large; an effect the other way counts as inactive or inconclusive.
SMILES,TDP1 cell CPT,TDP1 block,DT40 TDP1 no CPT,IL-1B inflam inh,HepG2 viability,TGFb inhibitor
Cc1ccc(F)cc1-c1nc(NC(C)C)nc2cc(-c3ccccc3)sc12,?,nt,18µM,?,i,i
CCOC(=O)c1c(NC(=O)COC(=O)Cn2cnc3c2c(=O)n(C)c(=O)n3C)sc(C)c1CC,6.5µM,nt,i,i,i,i
CCN(CC(=O)Nc1ccc(NC(C)=O)cc1)C(=O)CCCc1c[nH]c2ccccc12,i,i,i,?,i,i
CC(=O)N(CCS(=O)(=O)c1ccc(Cl)cc1)Cc1cccs1,i,i,i,i,i,i
COc1cc(=O)n(C)c2ccccc12,i,i,i,i,i,i
CCOC(=O)c1ccccc1NC(=O)c1cc2ccc3cccnc3c2[nH]1,i,i,i,nt,i,i
Cc1cc(/C=C(\C#N)C(=O)NCC2CCCO2)c(C)n1-c1ccc(Cl)cc1 (configuration not stated),10µM,i,?,i,i,i
CCCCN(CCCC)C(=S)[S-].CCCCN(CCCC)C(=S)[S-].[Zn+2],i,nt,i,nt,nt,nt
CCCCCCCCCN(CCCCCCCCC)c1ccc(/C=C/c2ccnc3ccccc23)cc1,i,nt,i,nt,i,i
CN(C)S(=O)(=O)c1cc(NC(=O)CSc2cccc[n+]2[O-])ccc1Cl,i,i,i,i,i,i
COc1ccc(/C=N/NC(=O)c2ccn[nH]2)cc1COc1ccc(Cl)cc1Cl,?,i,?,-79,i,14µM
Cc1cccc(Nc2nnc(-c3ccc(C)c(S(=O)(=O)N4CCOCC4)c3)c3ccccc23)c1,16.4µM,i[12.3 µM],6.51µM,nt,i,?
COc1c(/C=N/Nc2ccc([N+](=O)[O-])cc2[N+](=O)[O-])c(C)nn1-c1ccccc1,?,i,?,i,i,i
CO/N=C(\C(=O)N[C@@H]1C(=O)N2C(C(=O)O)=C(CSc3nc(C)c(CC(=O)O)s3)CS[C@H]12)c1csc(N)n1,i,nt,i,nt,nt,nt
CC(C)(C)Cc1c(-c2ccccc2)nc2ccc(Br)cn12,?,nt,23µM,i,i,i
CC(C)N1CCCC(C)(C(=O)Nc2nc3ccccc3[nH]2)C1 (configuration not stated),i,nt,i,i,i,i
CNC(=S)NCCc1ccccc1,i,nt,i,i,i,i
O=C(CCNC(=O)c1ccc(Br)cc1)NCc1ccccn1,i,i,i,i,i,i
O=C1CCC(C(=O)OCC(=O)N2N=C3/C(=C\c4ccccc4)CCCC3C2c2ccccc2)N1 (configuration not stated),?,nt,21µM,i,i,i
CC(C)c1ccc(/C=C/C(=O)NC(=S)Nc2ccc(CN3CCOCC3)cc2)cc1,9.2µM,i,18µM,-65,i,?
COc1ccc(S(=O)(=O)N2CCC(C(=O)Nc3ccc(Oc4ccccc4)cc3)CC2)cc1,i,nt,i,nt,i,i
COc1ccc(N2CCN(C(c3cccs3)C(C)NC(=O)c3ccc4c(c3)OCO4)CC2)cc1 (configuration not stated),?,i,21µM,i,i,i
CCc1ccccc1N(C)S(=O)(=O)c1ccc2[nH]cc(C(=O)N3CCc4ccccc43)c(=O)c2c1,?,i,18µM,i,i,?
O=C(NC1CCCCCC1)c1ccc(Br)o1,i,i[0.0935 µM],i,i,i,i
Cc1ccc(-c2nn3c(-c4ccco4)nnc3c3ccccc23)cc1S(=O)(=O)NCC1CCCO1 (configuration not stated),?,i,5.8µM,i,i,i
SMILES,TDP1 cell CPT,TDP1 block,DT40 TDP1 no CPT,IL-1B inflam inh,HepG2 viability,TGFb inhibitor
COc1ccc(NC(=O)CSC2=Nc3ccccc3C3=NC(Cc4ccccc4)C(=O)N23)cc1 (configuration not stated),?,i,21µM,nt,i,i
COc1ccccc1Nc1nc(N)nc(-c2oc3ccccc3c2C)n1,8.2µM,i,?,i,i,i
CCOc1cc(C#N)c(NC(=O)c2cccnc2)cc1OCC,1.3µM,i,1.8µM,i,i,i
COc1ccc(C(=O)N2CCC(c3nc4ccccc4s3)CC2)cc1Cl,25.9µM,i,10.3µM,nt,i,8.91µM
C/C(=N\NC(=O)c1n[nH]c2c1CCC2)c1cccs1,i,i,i,nt,i,i
CC(C)NC(=O)N1CCC2(CC1)CCN(S(C)(=O)=O)CC2,i,nt,i,nt,nt,nt
O=C(C1CCCN(S(=O)(=O)c2ccc(F)cc2)C1)N1CCCCC1 (configuration not stated),i,i,23µM,i,i,i
CC(=O)N1CCN(c2ccc(NC(=S)NC(=O)c3ccccc3)cc2)CC1,i,i,i,i,i,i
O=C1CCc2cc(OCCCCc3nnnn3C3CCCCC3)ccc2N1,?,i,16.4µM,i,i,i
Cc1ccc(CSc2nc3ccccc3c(=O)n2C)cc1,?,nt,?,i,i,i
O=C(C1=C[C@@H](c2coc3ccccc3c2=O)C[C@@H](OCc2ccc(CO)cc2)O1)N1CCN(Cc2ccccc2)CC1,18.4µM,i,?,?,i,i
CCN(CC)c1ccc(S(=O)(=O)N2CCOCC2)cc1NC(=O)COC(=O)c1cccnc1SC,?,i,16µM,i,i,i
CC1(COS(N)(=O)=O)CCCCC1,0.46µM,nt,i,i,i,i
Nc1ccc2c(c1)Nc1ccccc1CC2,i,i,i,i,i,i
CCCCCC(=O)N1CCCC(c2nc(-c3ccc(OC)cc3)no2)C1 (configuration not stated),?,i,23µM,?,i,i
COc1ccc(C)cc1NC(=O)CCc1c(C)nn(-c2ccc(N3CCCCC3)nn2)c1C,?,i,26µM,?,i,?
Cc1cc(C)cc(OCC(=O)Nc2ccc(-n3cnnn3)cc2)c1,i,i,i,i,i,i
Cc1nn2c(N3CCCC3)c3c(nc2c1-c1ccccc1)CCC3,?,nt,?,i,i,i
COc1ccc(C(=O)C2CCCN(C(=O)c3cccnc3OC)C2)cc1F (configuration not stated),i,i,i,i,i,i
COc1ccc(NC(=O)CCCN2C(=O)CN(C)C2=O)cc1Cl,i,i,i,i,i,i
COc1ccc(CNC(=O)Cn2nc(C(F)(F)F)c(Br)c2C)cc1,i,nt,?,i,i,i
COc1cc(OC)c2c(c1C(CCN1CCCC1)c1ccc(N(C)C)cc1)OC(=O)CC2c1ccc(N(C)C)cc1 (configuration not stated),nt,i,nt,nt,i,i
